Data from PubChem BioAssay AID1347426 (Functional Genomics Laboratory (NCATS/FGL), 2020).
Hit rate of the full screen: of about 31,000 sequences, about 1,400 (4.5%) were called active.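 How the source made its calls: active means median seed-adjusted z-score above 1 or below -1; inactive means the rest.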 The full list was thinned out, with actives kept by preference.

assay: Novel Modifiers of Survival Motor Neuron (SMN) Protein: Gene Identification via Genome-wide siRNA Screen; details: HEK293T SMN2-luciferase reporter, siRNA knockdown, 72 h; actives lie on both sides;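 further: luminescence tracks full-length SMN protein made from the SMN2 reporter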
Summary of the method: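 HEK293T cells stably expressing an SMN2 splicing/cDNA-luciferase reporter were reverse-transfected with a druggable-genome siRNA library and read by luminescence at 72 hours; hits defined by MAD score above 1.0 or below -1.0.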

| Sequence | median seed-adjusted z-score |
| --- | --- |
| GGUGUUGUCUUGAGGUACATT against ADAMTS1 | 0.173 (inactive) |
| GCUUUCAUCGGCUCCAUAATT against CARM1 | 0.317 (inactive) |
| CCAGAGCAAAGGCUAUGAATT against ZNF350 | 0.133 (inactive) |
| CAUCAGGAAUGGAAUUACATT against SKIL | -0.868 (inactive) |
| CAUUCUCAGUCAUCAUAGATT against ATP8A2 | 0 (inactive) |
| GAUUACUUCUUGACUAUCATT against OCRL | -0.545 (inactive) |
| AAACUUGCCUGAGUACAAATT against KCNH3 | -0.509 (inactive) |
| GCCGGAAACAAAUACGUGATT against ZNF677 | -0.441 (inactive) |
| CCGAGAGUAUGUCGACUUATT against CBFB | -0.0379 (inactive) |
| CAGGUACAGCGCAUCGUUATT against EDC4 | 0 (inactive) |
| GAAGAUUGCUCAGCGAUUATT against PRPF3 | -0.289 (inactive) |
| GACCAGCAAUGCCUACGUATT against FLRT1 | -0.00451 (inactive) |
| CAUCAAAGAUUGCACUUCATT against TOMM34 | -0.503 (inactive) |
| CCAUCUCCUACAUCGCCGATT against APBA2 | 1.66 (active) |
| ACGAGUACAUCAACGAGUATT against ABCA2 | -1.18 (active) |
| GGGUUGCUAGAAAAUCGUATT against USP37 | 0.0907 (inactive) |
| CAUUGGAAAGUGCGAGUUATT against HUWE1 | 0.734 (inactive) |
| GUUAUGCCUUUAUUAAUUUTT against SF3B4 | -2.56 (active) |
| UCCCGUUCCGUACGACUUATT against DHRS7C | -0.398 (inactive) |
| CCACAAGGGUUAUCUGUCATT against MAPK4 | 0.235 (inactive) |
| ACAACCCUCUUAAAACUAATT against IGF2 | -0.0306 (inactive) |
| CAGAUACUUUAGGACUCAATT against UGT2B4 | 0.0707 (inactive) |
| GCCUGAACCGAGUAGAAGATT against KCNQ1 | -0.0525 (inactive) |
| GGAAAGCAAUAAAAGUUAUTT against TAAR6 | -0.124 (inactive) |
| GUACCUAAGUUGGAGCUGATT against TRPT1 | -0.671 (inactive) |
| AGUGGACAACAGAACAAUATT against SNRPG | -3.09 (active) |
| GAAUGAUUUUCCAAAUGGATT against SLC25A21 | -0.219 (inactive) |
| CUCUCUCUCGGAAUCUGAATT against POLR2L | -1.19 (active) |
| GAGCCUGACUCAGUCUUUATT against AQP9 | -0.192 (inactive) |
| CAGCGAUGCUACGACAAUATT against PHF17 | 1.01 (active) |
